# Source: the supplement of paper PMC11732987, “Enantioselective OTUD7B fragment discovery through chemoproteomics screening and high-throughput optimisation” (Communications Chemistry, 2025)
# Values without a mark were called inactive.
# Legend:
# Experiment in all cases: log2 ratio of Biotin-Ahx-Ub-VS probe labelling (fragment/DMSO); higher = less target engagement (more negative = stronger competition), active = hit call of the paper (q ≤ 0.05, log2 ratio ≤ -1)
# Conditions in all cases: compound concentration: 200 uM; treatment time: 3 h
# OTUD6B = target: T1, OTUD6B (UniProt Q8N6M0)
# T1 sequence (whole entry): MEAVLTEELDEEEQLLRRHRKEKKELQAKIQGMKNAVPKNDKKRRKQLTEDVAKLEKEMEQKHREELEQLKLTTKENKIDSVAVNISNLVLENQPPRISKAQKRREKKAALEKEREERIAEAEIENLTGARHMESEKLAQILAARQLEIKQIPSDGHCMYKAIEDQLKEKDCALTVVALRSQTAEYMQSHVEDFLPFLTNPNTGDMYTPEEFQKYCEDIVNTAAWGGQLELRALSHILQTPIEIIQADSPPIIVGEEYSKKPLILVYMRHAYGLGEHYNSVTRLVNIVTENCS
# In short: (§1)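 Using Biotin-Ahx-Ub-VS at 0.5 µM final for 1 h, DUBs were labelled in HEK293T lysate (495 µg per sample) that had first been treated in triplicate with fragment at 200 µM or vehicle for 3 h. NeutrAvidin enrichment, LysC and trypsin digestion and diaPASEF LC-MS/MS followed. Spectronaut label-free quantities were global-median-normalised. Values are average log2 fragment/vehicle ratios by unpaired t-test, using proteins with ≥2 unique peptides.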
# OTUD7B = target: T2, OTUD7B (UniProt Q6GQQ9)
# T2 sequence (whole entry): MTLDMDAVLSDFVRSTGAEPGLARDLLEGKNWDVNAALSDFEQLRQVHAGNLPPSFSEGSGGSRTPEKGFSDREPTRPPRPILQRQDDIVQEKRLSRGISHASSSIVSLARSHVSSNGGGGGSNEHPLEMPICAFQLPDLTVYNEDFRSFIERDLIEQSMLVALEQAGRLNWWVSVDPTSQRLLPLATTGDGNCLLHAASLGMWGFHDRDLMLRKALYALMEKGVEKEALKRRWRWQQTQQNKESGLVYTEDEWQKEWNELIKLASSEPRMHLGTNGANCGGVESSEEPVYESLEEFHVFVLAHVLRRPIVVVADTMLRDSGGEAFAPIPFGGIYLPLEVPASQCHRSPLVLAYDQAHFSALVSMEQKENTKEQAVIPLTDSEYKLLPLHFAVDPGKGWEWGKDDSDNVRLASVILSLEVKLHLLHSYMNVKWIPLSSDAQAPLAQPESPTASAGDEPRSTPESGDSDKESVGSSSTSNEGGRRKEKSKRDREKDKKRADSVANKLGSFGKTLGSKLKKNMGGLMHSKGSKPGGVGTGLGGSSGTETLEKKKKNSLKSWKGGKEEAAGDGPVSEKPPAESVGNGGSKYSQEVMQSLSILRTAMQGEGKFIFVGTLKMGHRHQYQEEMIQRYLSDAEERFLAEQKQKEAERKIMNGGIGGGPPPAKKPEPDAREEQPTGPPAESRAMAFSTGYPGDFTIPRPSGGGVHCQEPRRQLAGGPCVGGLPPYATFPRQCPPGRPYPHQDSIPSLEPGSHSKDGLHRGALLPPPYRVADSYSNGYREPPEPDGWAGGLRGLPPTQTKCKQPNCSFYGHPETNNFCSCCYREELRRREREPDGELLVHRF
# In short: as §1
# PRPF8 = PRPF8 (UniProt Q6P2Q9)
# In short: as §1
# PSMD7 = target: T3, PSMD7 (UniProt P51665)
# T3 sequence (whole entry): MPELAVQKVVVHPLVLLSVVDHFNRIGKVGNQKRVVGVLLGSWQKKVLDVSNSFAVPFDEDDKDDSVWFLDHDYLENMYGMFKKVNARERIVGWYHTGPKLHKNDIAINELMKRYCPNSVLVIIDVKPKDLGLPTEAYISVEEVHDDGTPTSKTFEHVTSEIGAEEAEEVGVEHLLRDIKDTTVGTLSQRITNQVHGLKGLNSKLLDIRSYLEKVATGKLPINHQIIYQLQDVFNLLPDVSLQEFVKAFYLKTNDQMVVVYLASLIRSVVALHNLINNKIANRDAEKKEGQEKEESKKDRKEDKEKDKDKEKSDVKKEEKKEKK
# In short: as §1
# UCHL1 = UCHL1 (UniProt P09936)
# In short: as §1
# UCHL3 = target: T4, UCHL3 (UniProt P15374)
# T4 sequence (whole entry): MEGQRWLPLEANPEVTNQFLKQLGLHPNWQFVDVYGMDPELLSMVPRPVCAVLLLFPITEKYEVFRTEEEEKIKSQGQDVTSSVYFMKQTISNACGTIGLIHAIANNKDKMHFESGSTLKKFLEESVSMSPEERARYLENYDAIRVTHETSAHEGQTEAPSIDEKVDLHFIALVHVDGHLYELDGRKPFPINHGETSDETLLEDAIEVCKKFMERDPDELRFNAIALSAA
# In short: as §1
# UCHL5 = target: T5, UCHL5 (UniProt Q9Y5K5)
# T5 sequence (whole entry): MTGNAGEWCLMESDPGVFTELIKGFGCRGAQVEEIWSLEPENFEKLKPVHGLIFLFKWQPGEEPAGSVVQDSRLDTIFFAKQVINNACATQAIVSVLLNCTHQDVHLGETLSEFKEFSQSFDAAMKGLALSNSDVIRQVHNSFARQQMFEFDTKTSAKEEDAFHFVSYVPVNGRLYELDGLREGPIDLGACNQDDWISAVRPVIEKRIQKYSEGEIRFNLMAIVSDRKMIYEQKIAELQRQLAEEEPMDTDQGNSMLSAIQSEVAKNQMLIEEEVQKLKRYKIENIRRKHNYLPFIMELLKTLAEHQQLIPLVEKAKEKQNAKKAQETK
# In short: as §1
# USP10 = USP10 (UniProt Q14694)
# In short: as §1
# USP15 = target: T6, USP15 (UniProt Q9Y4E8)
# T6 sequence (whole entry): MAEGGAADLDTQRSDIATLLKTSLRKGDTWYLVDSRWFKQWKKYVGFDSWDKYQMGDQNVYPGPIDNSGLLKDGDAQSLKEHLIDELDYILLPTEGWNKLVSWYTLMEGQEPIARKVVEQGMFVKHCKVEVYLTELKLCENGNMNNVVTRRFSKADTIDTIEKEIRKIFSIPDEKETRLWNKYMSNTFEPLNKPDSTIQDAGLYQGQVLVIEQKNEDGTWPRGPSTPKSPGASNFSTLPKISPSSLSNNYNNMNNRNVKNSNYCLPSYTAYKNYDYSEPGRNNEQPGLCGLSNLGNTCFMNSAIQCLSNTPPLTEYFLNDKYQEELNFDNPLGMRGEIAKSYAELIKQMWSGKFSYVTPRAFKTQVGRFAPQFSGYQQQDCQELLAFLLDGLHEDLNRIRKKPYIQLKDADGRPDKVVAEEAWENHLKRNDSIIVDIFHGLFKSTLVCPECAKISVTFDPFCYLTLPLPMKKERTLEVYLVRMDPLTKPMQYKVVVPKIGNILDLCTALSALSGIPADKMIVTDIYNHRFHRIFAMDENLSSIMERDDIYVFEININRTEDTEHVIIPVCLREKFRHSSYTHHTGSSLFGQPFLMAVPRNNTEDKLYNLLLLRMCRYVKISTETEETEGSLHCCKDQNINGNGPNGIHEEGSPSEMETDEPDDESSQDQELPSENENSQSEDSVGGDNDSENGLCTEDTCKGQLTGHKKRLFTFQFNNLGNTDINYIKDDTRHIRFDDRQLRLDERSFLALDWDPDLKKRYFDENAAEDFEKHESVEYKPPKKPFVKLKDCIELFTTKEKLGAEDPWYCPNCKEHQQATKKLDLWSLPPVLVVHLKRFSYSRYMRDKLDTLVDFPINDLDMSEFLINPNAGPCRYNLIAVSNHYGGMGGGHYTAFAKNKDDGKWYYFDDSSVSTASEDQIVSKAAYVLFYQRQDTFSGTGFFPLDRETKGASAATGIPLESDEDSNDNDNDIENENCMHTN
# In short: as §1
# USP16 = USP16 (UniProt Q9Y5T5)
# In short: as §1
# Sequence of USP16 (Q9Y5T5 whole entry, looked up): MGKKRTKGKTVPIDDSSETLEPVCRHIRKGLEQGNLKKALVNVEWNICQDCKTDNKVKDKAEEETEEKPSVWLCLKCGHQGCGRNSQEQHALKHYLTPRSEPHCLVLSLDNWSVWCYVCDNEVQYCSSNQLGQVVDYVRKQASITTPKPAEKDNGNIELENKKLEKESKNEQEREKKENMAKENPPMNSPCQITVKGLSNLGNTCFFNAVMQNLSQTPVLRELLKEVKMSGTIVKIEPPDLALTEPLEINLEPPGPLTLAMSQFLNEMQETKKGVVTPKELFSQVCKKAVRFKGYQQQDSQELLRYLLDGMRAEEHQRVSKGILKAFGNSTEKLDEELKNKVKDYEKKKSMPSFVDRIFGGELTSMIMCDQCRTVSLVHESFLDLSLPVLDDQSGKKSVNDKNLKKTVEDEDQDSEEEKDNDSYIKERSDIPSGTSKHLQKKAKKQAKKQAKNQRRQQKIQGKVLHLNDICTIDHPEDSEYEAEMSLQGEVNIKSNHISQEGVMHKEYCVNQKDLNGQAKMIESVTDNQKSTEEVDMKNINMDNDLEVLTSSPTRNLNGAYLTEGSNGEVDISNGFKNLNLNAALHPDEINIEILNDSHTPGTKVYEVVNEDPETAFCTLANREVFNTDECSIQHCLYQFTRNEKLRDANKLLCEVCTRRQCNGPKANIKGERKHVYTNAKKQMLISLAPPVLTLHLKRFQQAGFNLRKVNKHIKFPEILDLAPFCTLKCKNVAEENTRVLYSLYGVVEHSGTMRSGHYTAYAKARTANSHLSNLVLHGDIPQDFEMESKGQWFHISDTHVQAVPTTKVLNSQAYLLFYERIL
# Sequence of UCHL1 (P09936 whole entry, looked up): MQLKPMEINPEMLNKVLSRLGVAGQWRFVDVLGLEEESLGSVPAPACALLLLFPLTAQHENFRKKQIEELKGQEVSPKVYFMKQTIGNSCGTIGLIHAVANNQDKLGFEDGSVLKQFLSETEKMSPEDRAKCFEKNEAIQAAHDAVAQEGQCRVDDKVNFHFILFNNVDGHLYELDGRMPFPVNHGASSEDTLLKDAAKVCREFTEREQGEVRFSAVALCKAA
# Sequence of USP10 (Q14694 whole entry): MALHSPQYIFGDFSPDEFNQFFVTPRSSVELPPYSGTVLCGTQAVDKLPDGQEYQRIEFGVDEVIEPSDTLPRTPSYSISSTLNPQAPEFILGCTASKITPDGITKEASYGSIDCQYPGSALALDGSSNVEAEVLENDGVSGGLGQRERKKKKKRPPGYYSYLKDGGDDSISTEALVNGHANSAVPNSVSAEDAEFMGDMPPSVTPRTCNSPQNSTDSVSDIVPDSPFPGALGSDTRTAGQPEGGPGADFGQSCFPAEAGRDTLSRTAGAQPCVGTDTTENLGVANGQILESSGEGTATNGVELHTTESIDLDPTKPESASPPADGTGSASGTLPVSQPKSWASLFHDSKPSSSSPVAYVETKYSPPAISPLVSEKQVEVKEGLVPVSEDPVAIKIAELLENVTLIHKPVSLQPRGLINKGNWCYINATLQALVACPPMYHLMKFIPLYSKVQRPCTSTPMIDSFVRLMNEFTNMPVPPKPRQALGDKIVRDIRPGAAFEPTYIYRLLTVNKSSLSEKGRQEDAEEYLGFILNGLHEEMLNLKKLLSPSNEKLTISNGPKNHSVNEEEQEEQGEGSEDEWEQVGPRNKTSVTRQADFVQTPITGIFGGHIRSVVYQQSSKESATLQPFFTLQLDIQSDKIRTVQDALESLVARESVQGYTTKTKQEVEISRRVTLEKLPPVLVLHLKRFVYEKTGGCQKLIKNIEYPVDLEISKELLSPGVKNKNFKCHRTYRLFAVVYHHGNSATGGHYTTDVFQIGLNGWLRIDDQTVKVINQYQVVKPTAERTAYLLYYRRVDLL
structure (smiles),measurement,setting,value
CN1C(=O)c2ccc(NC(=O)CCl)cc2C1=O,log2 ratio of Biotin-Ahx-Ub-VS probe labelling,OTUD6B,-0.407
same,log2 ratio of Biotin-Ahx-Ub-VS probe labelling,OTUD7B,-1.76 (active)
same,log2 ratio of Biotin-Ahx-Ub-VS probe labelling,PRPF8,0.154
same,log2 ratio of Biotin-Ahx-Ub-VS probe labelling,PSMD7,-0.0627
same,log2 ratio of Biotin-Ahx-Ub-VS probe labelling,UCHL1,-1.24 (active)
same,log2 ratio of Biotin-Ahx-Ub-VS probe labelling,UCHL3,0.282
same,log2 ratio of Biotin-Ahx-Ub-VS probe labelling,UCHL5,-0.2
same,log2 ratio of Biotin-Ahx-Ub-VS probe labelling,USP10,-0.0313
same,log2 ratio of Biotin-Ahx-Ub-VS probe labelling,USP15,-0.389
same,log2 ratio of Biotin-Ahx-Ub-VS probe labelling,USP16,-0.455
